The structures appear in SMILES notation. Results filed as inconclusive are left out. Active and inactive are the calls of the source. The call rests on the fitted dose curve; in most records, active means well fitted inhibition curve with a large enough effect; inconclusive means small, poorly fitted or top-dose-only effect; inactive means no such curve, though single readings can be large or run the other way.

The experiment deals with Ubiquitin carboxyl-terminal hydrolase 2 (Homo sapiens) (UniProt O75604). The experiment can be described thus: Confirmation Concentration-response Assay for Inhibitors of Ubiquitin-specific Protease USP2a. The conditions noted are these: USP2 core, Ub-PLA2 coupled fluorescence, NBD C6-HPC; series mostly up to 38.3 µM; activity, negative = inhibition: at the top concentration. The source says: NIH Molecular Libraries Screening Centers Network [MLSCN] NIH Chemical Genomics Center [NCGC] MLSCN Grant: XO1-MH079852-01 PI Name: Nicholson, Ben. Progenra Inc, Malvern, PA NCGC Assay Overview: Homeostasis of cellular proteins is maintained through a combination of synthesis and degradation. The pathway that accounts for the majority of protein degradation is the ubiquitin-proteasomal pathway. Ubiquitin (Ub) is highly conserved in all cells and the generation of a multi-Ub chain typically targets proteins for degradation by the proteasome. However, ubiquitination is highly reversible and dynamic. Deubiquitination, the reverse process, is catalyzed through the action of enzymes referred to as isopeptidases or deubiquitinating enzymes (DUBs). This group of enzymes is collectively responsible for maintaining adequate pools of free ubiquitin and regulating the ubiquitination status of cellular proteins. The class of DUBs referred to as the ubiquitin-specific proteases (USP) family functions endoproteolytically to cleave Ub chains from a wide range of protein substrates. USP2a deubiquitinates fatty acid synthase (FASN) which has recently been identified as an emerging oncology target. To identify inhibitors of USP2a a cell-free assay was employed. […] The reporter enzyme chosen is phospholipase A2 (PLA2), which has an absolute requirement for a free amino terminus. Thus, fusion of a UBL to the N-terminus of PLA2 inactivates PLA2. When the UBL-PLA2 reporter enzyme is cleaved by USP2, the activated reporter can subsequently act on its substrate, which is the commercially available NBD C6-HPC (Invitrogen). Thus, this coupled assay gives a fluorescent read-out, which is generated through the cleavage of the PLA2 reporter enzyme. The assay, developed by Progenra, Inc. uses Ub-PLA2 and USP2a at near equal and low (nM) amounts and has been licensed for sale by LifeSensors, Inc. as the Ub-IsoPro1 kit.
Sequence of Ubiquitin carboxyl-terminal hydrolase 2 (Homo sapiens) (O75604 whole entry, looked up): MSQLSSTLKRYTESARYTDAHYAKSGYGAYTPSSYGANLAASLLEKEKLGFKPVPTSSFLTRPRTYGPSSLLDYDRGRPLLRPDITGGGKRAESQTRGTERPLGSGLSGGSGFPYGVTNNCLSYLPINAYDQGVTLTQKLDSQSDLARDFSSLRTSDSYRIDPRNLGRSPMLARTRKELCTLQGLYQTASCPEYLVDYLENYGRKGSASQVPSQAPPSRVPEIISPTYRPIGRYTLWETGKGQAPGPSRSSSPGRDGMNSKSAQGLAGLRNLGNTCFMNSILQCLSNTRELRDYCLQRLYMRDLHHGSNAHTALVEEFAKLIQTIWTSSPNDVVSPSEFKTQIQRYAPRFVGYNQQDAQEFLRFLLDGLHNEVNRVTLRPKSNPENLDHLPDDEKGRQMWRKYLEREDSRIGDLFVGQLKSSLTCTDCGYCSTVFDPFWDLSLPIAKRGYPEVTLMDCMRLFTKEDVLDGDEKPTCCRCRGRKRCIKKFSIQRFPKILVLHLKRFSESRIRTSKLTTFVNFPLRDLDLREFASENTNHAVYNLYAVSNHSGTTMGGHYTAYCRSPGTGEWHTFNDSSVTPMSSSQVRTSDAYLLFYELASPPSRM
NCGC Assay Protocol Summary: The assay buffer, prepared fresh at the day of the assay, contains 20mM Tris-HCl pH 8.0, 2mM CaCl2, 2mM beta-Mercaptoethanol, 0.1% DMSO. 3ul of 40nM (20nM final) USP2 core, which is stored on ice, is dispensed into a medium-binding black solid Kalypsys 1,536 well plate using the Kalypsys dispenser. The assay plate is then pinned with 23nL compound with the Kalypsys pintool in columns 5-48. The controls are pinned as follows: column 1&2 two-fold dilutions of 2M NEM in duplicate; column 3 DMSO; column 4 2M NEM (final concentration […]). The assay plate is incubated at RT for 30min. Subsequently, 3uL of 40nM (20nM final) Ub-PLA2 and 40uM (20uM final) NBD C6-HPC (stored on ice and protected from light) were dispensed into the plate using the Kalypsys dispenser. Plates were read immediately (0 Hour) on an Envision (Perkin Elmer) plate reader using the following wavelengths Ex 460nm /Em 535nm. Then, the assay plates were incubated for 2.5 hours and read again on the Envision using the same settings Data were normalized to the to AC100 inhibition (NEM). Concentration-response curves were fitted to the normalized data and the concentration-response curves were then classified based on curve quality (r2), response magnitude and degree of measured activity. The time zero reading was used to flag fluorescence artifacts. Keywords: ubiquitination, deubiquitination, proteases, profluorescent, MLSMR, MLSCN, NIH Roadmap, qHTS, NCGC
Take `CCCCCC(=O)N1c2ccccc2C(C)(c2ccccc2)CC1(C)C` (centres undefined): the Potency is 12.6 µM (active). Turning to `Cc1ccc(-n2nc3c(=O)n(CCCC(=O)NCCc4ccccc4Cl)nc(C)c3c2C)cc1`, the Potency is 11.2 µM (active). Consider `COc1ccc(Cl)cc1NC(=O)CSc1nc(=O)[nH]c2c1CCC2`, for which the “activity, negative = inhibition” value is -51.2% (inactive). As for `Oc1c(C(Nc2ccccn2)c2ccccc2F)ccc2cccnc12` (centres undefined), the “activity, negative = inhibition” value was 48.7% (inactive).

For the compound `CCC(C)NC(=O)CSc1nc2cc3c(cc2c(=O)n1Cc1ccc(C(=O)NCCc2ccc(OC)c(OC)c2)cc1)OCO3` (centres undefined), the “activity, negative = inhibition” value was 24.3% (inactive). As to `Cc1ccc(S(=O)(=O)Cc2nc(-c3ccc(C(=O)NCc4ccccc4F)cc3)oc2C)cc1`, the Potency was 14.1 µM (active). Still for that read-out and setting: with `Cc1ccc([C@H]2Nc3ccc(S(=O)(=O)Nc4cccc(Cl)c4C)cc3[C@H]3C=CC[C@H]32)cc1` the figure was 7.94 µM (active). For the compound `Cc1cc(C)c2nc(N(Cc3cccnc3)C(=O)CCS(=O)(=O)c3ccccc3)sc2c1`, the “activity, negative = inhibition” value was 3.88% (inactive). As to `CCOC(=O)C1CCCN(c2c(C(=O)c3ccc(C)cc3)cnc3ccc(OCC)cc23)C1` (centres undefined), the Potency was 3.16 µM (active). On the same count and under the same terms, the figure for `COc1ccc(C(=O)/C=C/c2cn(CC(O)CN(CC(C)C)CC(C)C)c3ccccc23)cc1OC` (centres undefined) is 12.6 µM (active). For the compound `CCc1ccc(C(=O)c2c(N)c(-c3nc(-c4ccc5c(c4)OCO5)cs3)c3ccccn23)cc1`, the “activity, negative = inhibition” value was -99.9% (inactive). For `COC(=O)c1c(NC(=O)CS(=O)(=O)c2ccc(C)cc2)sc2c1CCCCC2`, the “activity, negative = inhibition” value was -4.33% (inactive). For `CCS(=O)(=O)c1nc(S(=O)(=O)c2ccc(C)cc2)c(NCC(C)C)s1`, the Potency is 2.82 µM (active). As for `O=C(CCS(=O)(=O)c1ccccc1)N(Cc1cccnc1)c1nc2c(Cl)cccc2s1`, the “activity, negative = inhibition” value was -20.5% (inactive).

The values are drawn from PubChem BioAssay AID1455 (National Center for Advancing Translational Sciences (NCATS), 2008).
